The supplement of paper PMC9801561
± gives the standard deviation of the averaged measurements.

Tests used:
[1] = test system: Escherichia coli Nissle 1917; experiment: area under OmniLog respiration curve over 48 h (OmniLog units x h); higher = more growth / nutrient utilisation; extreme values may be limits of the assay; settings: incubation: 48 h, 37 °C
[2] = test system: Escherichia coli Nissle 1917; experiment: DuctApe activity index of respiration/growth curve (0 no growth to 9 maximum) (index 0-9); higher = more growth / nutrient utilisation, active = 3 or more; extreme values may be limits of the assay; settings: incubation: 48 h, 37 °C
[3] = nutrient role: sole sulfur source (pyruvate carbon)
[4] = nutrient role: sole phosphorus source (pyruvate carbon)
[5] = nutrient role: C-Source, carboxylic acid
[6] = nutrient role: sole nitrogen source (pyruvate carbon)
[7] = nutrient role: C-Source, carbohydrate
[8] = nutrient role: N-Source, inorganic
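For DuctApe activity index of respiration/growth curve (0 no growth to 9 maximum) in this document: biolog PM4 phosphorus and sulfur plates, tetrazolium violet dye reduction read in the OmniLog every 15 min, kinetic curves scored by DuctApe, each plate run in triplicate.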

## CCSCCC(N)C(=O)O (racemic) [DL-Ethionine]
[1]; [3]
  area under OmniLog respiration curve: 286 ± 250
[2]; [3]
  DuctApe activity index: 0 (inactive)

## OP(O)(=S)S [Dithiophosphate]
[1]; [4]
  area under OmniLog respiration curve: 9000 ± 660
[1]; [3]
  area under OmniLog respiration curve: 7150 ± 210
[2]; [4]
  DuctApe activity index: 8.67 (active)
[2]; [3]
  DuctApe activity index: 7.67 (active)

## O=C(O)CCCO [g-Hydroxybutyric acid]
[1]; [5]
  area under OmniLog respiration curve: 5800 ± 210
[2]; [5]
  DuctApe activity index: 7 (active)

## CCN [Ethylamine]
[1]; [6]
  area under OmniLog respiration curve: 8.5 ± 6.5
[2]; [6]
  DuctApe activity index: 0 (inactive)

## CN [Methylamine]
[1]; [6]
  area under OmniLog respiration curve: 61 ± 97
[2]; [6]
  DuctApe activity index: 0 (inactive)

## O=C1NC(=O)C(=O)C(=O)N1 [Alloxan]
[1]; [6]
  area under OmniLog respiration curve: 402 ± 390
[2]; [6]
  DuctApe activity index: 1.67 (inactive)

## N#C[C@H](O[C@@H]1O[C@H](CO[C@@H]2O[C@H](CO)[C@@H](O)[C@H](O)[C@H]2O)[C@@H](O)[C@H](O)[C@H]1O)c1ccccc1 [Amygdalin]
[1]; [7]
  area under OmniLog respiration curve: 4.97 ± 0.43
[2]; [7]
  DuctApe activity index: 0 (inactive)

## CCOP(=O)(OCC)OCC [Triethyl Phosphate]
[1]; [4]
  area under OmniLog respiration curve: 4.72
[2]; [4]
  DuctApe activity index: 0 (inactive)

## NCCP(=O)(O)O [2-Aminoethyl Phosphonic acid]
[1]; [4]
  area under OmniLog respiration curve: 8180 ± 390
[2]; [4]
  DuctApe activity index: 8 (active)

## O=C(O)CC(Br)C(=O)O (configuration not stated) [Bromosuccinic acid]
[1]; [5]
  area under OmniLog respiration curve: 7400 ± 380
[2]; [5]
  DuctApe activity index: 8 (active)

## NCCc1ccc(O)cc1 [Tyramine]
[1]; nutrient role: C-Source, amine
  area under OmniLog respiration curve: 33 ± 46
[1]; [6]
  area under OmniLog respiration curve: 35.9 ± 54
[2]; nutrient role: C-Source, amine
  DuctApe activity index: 0 (inactive)
[2]; [6]
  DuctApe activity index: 0 (inactive)

## NCCc1ccccc1 [Phenylethylamine]
[1]; nutrient role: C-Source, amine
  area under OmniLog respiration curve: 5.51 ± 1.4
[2]; nutrient role: C-Source, amine
  DuctApe activity index: 0 (inactive)

## O=[N+]([O-])O [Nitrate]
[1]; [8]
  area under OmniLog respiration curve: 4.72
[2]; [8]
  DuctApe activity index: 0 (inactive)

## CN(CC(=O)O)C(=N)NP(=O)(O)O [Phosphocreatine]
[1]; [4]
  area under OmniLog respiration curve: 8760 ± 510
[2]; [4]
  DuctApe activity index: 8.67 (active)

## NCC(O)c1ccc(O)cc1 (racemic) [D,L-Octopamine]
[1]; nutrient role: C-Source, amine
  area under OmniLog respiration curve: 6.75 ± 3.5
[2]; nutrient role: C-Source, amine
  DuctApe activity index: 0 (inactive)

## OP(O)(O)=S [Thiophosphate]
[1]; [4]
  area under OmniLog respiration curve: 9350 ± 660
[1]; [3]
  area under OmniLog respiration curve: 6760 ± 260
[2]; [4]
  DuctApe activity index: 8.67 (active)
[2]; [3]
  DuctApe activity index: 7 (active)

## NCCc1ccccc1 [b-Phenylethylamine]
[1]; [6]
  area under OmniLog respiration curve: 11.4 ± 12
[2]; [6]
  DuctApe activity index: 0 (inactive)

## O=PO [Hypophosphite]
[1]; [4]
  area under OmniLog respiration curve: 2600 ± 590
[2]; [4]
  DuctApe activity index: 4 (active)
